# In PubChem BioAssay AID602242 (Southern Research Specialized Biocontainment Screening …, 2012):
# Results with a measured potency or affinity are listed apart. The source made the active and inactive calls. How the calls were made is not given here.
# Assay: cell-based, strain KU V3526, counter-screen (AID 602242)
row,Structure (SMILES),outcome
1,O=C(Oc1ccc2ccccc2c1Br)N1CCCCCC1,inactive
2,O=c1c2cc([N+](=O)[O-])ccc2nc(CN2CCN(c3ccccc3)CC2)n1-c1ccccc1F,inactive
